Test results reported in PubChem BioAssay (Tox21).
Results filed as inconclusive are left out. Activity calls are given as the source filed them. Unless noted, calls follow the shape of the full dose curve.

Experiments:
[1] = qHTS assay to identify small molecule antagonists of the estrogen related receptor signaling pathway with the pleiotropic PPARgamma coactivator (PGC) from Tox21 10K library - cell viability counter screen (AID 1224840; active = well fitted cell-killing curve with a large enough effect in the repeat runs, not every such curve was filed as active; also: nearly all actives have a fitted effect of over 40% in size); settings: PGC/ERR reporter cells viability, CellTiter-Fluor, 17.5 h; series mostly up to 92.4 µM
Outline: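 Counter-screen for cytotoxicity: after 17.5 h compound exposure at 37 C, CellTiter-Fluor reagent added to PGC/ERR cells for 30 min and fluorescence read. Cells were seeded at 2,000 per well 6 h before dosing.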

[2] = qHTS assay to identify small molecule antagonists of the estrogen related receptor signaling pathway with the pleiotropic PPARgamma coactivator (PGC) from Tox21 10K library (AID 1224841; call rule not given here; also: actives are mostly falling curves and most rising ones were filed inactive; nearly all actives have a fitted effect of over 50% in size); settings: PGC/ERR reporter cell line, ONE-Glo luciferase, 18 h; series mostly up to 92.4 µM
Outline: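 Luminescence (One-Glo, 30 min at room temperature) after 18 h compound treatment at 37 C of PGC/ERR reporter cells plated at 2,000 cells/well and settled 6 h beforehand.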

[3] = qHTS assay to identify small molecule agonists of the estrogen related receptor signaling pathway with the pleiotropic PPARgamma coactivator (PGC) from Tox21 10K library (AID 1224842; active = well fitted curve in the direction sought with a large enough effect in the repeat runs; an effect the other way counts as inactive or inconclusive; also: nearly all actives have a fitted effect of over 15% in size); settings: PGC/ERR reporter cell line, luciferase ONE-Glo, 18 h; series mostly up to 92.4 µM
Outline: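 PGC/ERR reporter cells (NTP line) were seeded 2,000 per well, rested 6 h at 37 C/5% CO2, then pin-dosed with compounds in DMSO for 18 h at 37 C; luciferase read by One-Glo luminescence after 30 min at room temperature.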

[4] = qHTS assay to identify small molecule agonists of the hypoxia (HIF-1) signaling pathway - cell viability counter screen (AID 1224844); settings: HRE-bla ME-180 viability, CellTiter-Glo luminescence, 17 h; series mostly up to 76.8 µM; also: nearly all actives have a fitted effect of over 50% in size
Outline: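 Cytotoxicity measured by CellTiter-Glo ATP luminescence in the wells also read for beta-lactamase signal. Cells were HRE-bla ME-180 (2,000/well, 0.5% dialyzed FBS), exposed to compounds for 17 h at 37C.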

[5] = qHTS assay to identify small molecule agonists of H2AX (AID 1224845; active = well fitted activation curve with a large enough effect in the signal ratio in the repeat runs, not every such curve was filed as active; the % refers to the signal ratio); settings: CHO-K1 phospho-H2AX Ser139 HTRF, 3 h; series mostly up to 154 µM
Outline: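 Wild-type CHO-K1 cells plated overnight, then exposed 3 hr at 37C to compounds at 15 concentrations (0.76% DMSO). Lysed, then HTRF anti-pH2AX(S139)-cryptate/anti-H2AX-d2 detection after 24 hr at room temperature; emissions 665 and 620 nm.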

[6] = qHTS assay to identify small molecule agonists of the hypoxia (HIF-1) signaling pathway (AID 1224846; active = well fitted activation curve with a large enough effect in the signal ratio in the repeat runs, not every such curve was filed as active; the % refers to the signal ratio); settings: HRE-bla ME-180 cells, beta-lactamase ratio, 17 h; series mostly up to 76.8 µM
Outline: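 Compounds added to ME-180 cells carrying hypoxia-response-element beta-lactamase reporter (0.5% dialyzed FBS, 5 h preplating), 17 h at 37C; agonist activity detected by CCF4-AM B/G FRET read-out.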

[7] = qHTS assay to identify small molecule agonists of H2AX - cell viability counter screen (AID 1224847); settings: CHO-K1 viability, CellTiter-Glo luminescence, 3 h; series mostly up to 154 µM; also: top concentration of the series differs between compounds; nearly all actives have a fitted effect of over 30% in size
Outline: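 Cells plated first: CHO-K1, 1000 per well in 10% FBS medium, incubated overnight at 37C. Then 15-point compound titration added (final DMSO 0.76%) for 3 hr. Finally CellTiter-Glo added and luminescence read.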

[8] = qHTS assay to identify small molecule antagonists of the estrogen related receptor (ERR) signaling pathway from Tox21 library (AID 1224848; active = well fitted curve in the direction sought with a large enough effect in the repeat runs; an effect the other way counts as inactive or inconclusive; also: nearly all actives have a fitted effect of over 50% in size); settings: ERR reporter cell line, luciferase antagonist mode, 18 h; series mostly up to 92.4 µM
Outline: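 Tox21 10K compounds in DMSO tested for ERR pathway antagonism in NTP's ERR cell line; 18 h, 37 C exposure; ONE-Glo luminescence.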

[9] = biological target: Thyrotropin receptor (Homo sapiens) (UniProt P16473); test: qHTS assay to identify small molecule agonists of the thyroid stimulating hormone receptor (TSHR) signaling pathway (AID 1224843); settings: TSHR-HEK293 cells, cAMP HTRF, agonist mode, 30 min; series mostly up to 92.4 µM; also: nearly all actives have a fitted effect of over 45% in size
Outline: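 Using 15 concentrations per compound in triplicate, cAMP production was monitored in TSHR-HEK293 cells after 30 min compound incubation at RT; HTRF reagents followed, with fluorescence intensity recorded after 1 h.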

Measured: Potency

Sequence of Thyrotropin receptor (Homo sapiens) (P16473 whole entry, looked up): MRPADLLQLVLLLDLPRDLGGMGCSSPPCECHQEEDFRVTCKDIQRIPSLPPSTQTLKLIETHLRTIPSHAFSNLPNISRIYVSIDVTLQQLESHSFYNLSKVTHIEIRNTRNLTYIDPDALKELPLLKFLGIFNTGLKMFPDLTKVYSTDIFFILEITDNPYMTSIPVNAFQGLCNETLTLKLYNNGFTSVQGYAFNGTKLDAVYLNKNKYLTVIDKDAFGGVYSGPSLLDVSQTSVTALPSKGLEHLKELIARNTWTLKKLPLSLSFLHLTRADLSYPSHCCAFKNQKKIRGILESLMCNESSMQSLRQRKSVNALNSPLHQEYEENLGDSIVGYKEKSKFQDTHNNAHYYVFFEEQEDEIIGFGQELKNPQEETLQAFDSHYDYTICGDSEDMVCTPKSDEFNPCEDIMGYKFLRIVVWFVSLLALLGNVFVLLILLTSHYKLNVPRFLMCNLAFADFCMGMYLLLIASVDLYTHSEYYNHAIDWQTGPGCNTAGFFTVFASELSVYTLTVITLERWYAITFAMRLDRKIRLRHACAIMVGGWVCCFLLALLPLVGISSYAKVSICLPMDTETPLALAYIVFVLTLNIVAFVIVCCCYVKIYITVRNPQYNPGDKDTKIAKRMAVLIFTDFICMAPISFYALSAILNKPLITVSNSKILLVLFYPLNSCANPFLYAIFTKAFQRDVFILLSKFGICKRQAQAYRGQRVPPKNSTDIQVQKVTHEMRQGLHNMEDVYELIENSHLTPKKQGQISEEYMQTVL

CNCc1ccccc1
not listed: [8] | [9]
inactive: all other assays above

CC(C)SCc1ccco1
not listed: [9]
inactive: all other assays above

CC1CCC(C(C)(C)S)C(=O)C1 (configuration not stated)
not listed: [6]
inactive: all other assays above

Cc1ccccc1OCC1CO1 (configuration not stated)
not listed: [9]
inactive: all other assays above

CC(=O)OCCCc1ccccc1
not listed: [6] | [8]
inactive: all other assays above

CCCCCN(CCCOC)C(=O)C(CCC(=O)O)NC(=O)c1ccc(Cl)c(Cl)c1 (configuration not stated)
not listed: [9]
inactive: all other assays above

CCNC(=O)NCCCOc1cccc(CN2CCCCC2)c1
not listed: [8] | [9]
inactive: all other assays above

CCCCCCCCCCC
not listed: [6] | [8]
inactive: all other assays above

NC(=O)NNC(N)=O
inactive: all assays above

CCN(CCO)c1cccc(C)c1
inactive: all assays above

c1ccccc1
inactive: all assays above

CC(C)CCC(=O)CCC(C)C
inactive: all assays above

Cc1ccccc1C
not listed: [9]
inactive: all other assays above

CCC1COC(=O)O1 (configuration not stated)
inactive: all assays above

CC(=O)/C=C/c1ccco1
not listed: [6] | [8]
inactive: all other assays above

FC(F)(F)c1ccc(Cl)cc1Cl
inactive: all assays above

C=C(C)C(=O)OCCCCCCOC(=O)C(=C)C
inactive: [1] | [2] | [3] | [4] | [5]

CN[C@@H]1[C@@H](O)[C@@H](O[C@@H]2[C@H](O)[C@H](O[C@H]3OC(CN)=CC[C@H]3N)[C@@H](N)C[C@H]2N)OCC1(C)O (some centres not stated)
not listed: [6] | [8]
inactive: all other assays above

CCCCCCCCOC(C)=O
inactive: all assays above

O=C(O)/C=C/c1ccccc1
not listed: [7]
inactive: all other assays above

C[C@H](CCC(=O)NCC(=O)O)[C@H]1CC[C@H]2[C@@H]3[C@H](O)C[C@@H]4C[C@H](O)CC[C@]4(C)[C@H]3C[C@H](O)[C@]12C
not listed: [6] | [8]
inactive: all other assays above

Oc1ccccc1Cc1ccccc1O
inactive: all assays above

CCCCCCCCCCCCCCCC(=O)NCCO
not listed: [6]
inactive: all other assays above

CCCCOC(=O)C(C)OC(=O)CCC (configuration not stated)
inactive: all assays above

OC[C@@H](O)[C@H](O)[C@@H](O)[C@@H](O)CO
not listed: [6]
inactive: all other assays above

O=[Si]=O
not listed: [7] | [8] | [9]
inactive: all other assays above

C1CCN2C[C@@H]3C[C@@H](CN4CCCC[C@@H]34)[C@H]2C1
not listed: [6] | [9]
inactive: all other assays above

NS(=O)(=O)c1ccccc1OC(F)(F)F
not listed: [9]
inactive: all other assays above

CCCOC(=O)CCCCC(=O)OCCC
not listed: [9]
inactive: all other assays above

Cc1nc2n(c(=O)c1CCN1CCC(C(=O)c3ccc(F)cc3)CC1)CCS2
not listed: [2] | [8]
inactive: all other assays above

CCN1CN(CC)CN(CC)C1
inactive: [1] | [9] | [4] | [5] | [6]

C[N+](C)(C)CC(O)CCl (configuration not stated)
not listed: [2] | [3] | [8]
inactive: all other assays above

CCS(=O)(=O)CCn1c([N+](=O)[O-])cnc1C
not listed: [2] | [6] | [8]
inactive: all other assays above
